This test concerns the target alpha-synuclein (aSyn) WT (human, UniProt P37840 1-140). Nature of the test: RNA Bind-n-Seq. Conditions: ssRNA.
The sequence GGGCAGUGGAGG gave a binding signal of 54.6 enrichment score.
GGGUGGGUUUGG returned a binding signal of 43.8 enrichment score.
Under AUGGGAGUGGGG stands 43.8 enrichment score; under GAGGCGGGAGGG, 43.8 enrichment score; under GUGGGGGGGCAU, 43.8 enrichment score.
Next, GUGGAUGGCGGG: 49.1 enrichment score; GUGGGGAGGAAG: 46.4 enrichment score; GGGAUGUGUGGG: 60.2 enrichment score.
Next, GGGGGGAUUGGG: 57.4 enrichment score; AGUGGGUGUGGA: 49.1 enrichment score.
For UGGGGUAUUGGG, the binding signal was 43.8 enrichment score.
Under GGAGGAAGGGGA stands 41.1 enrichment score; under CGGAGGUGGGUG, 41.1 enrichment score; under GGAGGUAGGGAG, 43.8 enrichment score.
Under AGGGGAGCUGGG stands 41.1 enrichment score.
Next, GGUAGGCUGUGG: 49.1 enrichment score.
AAGGGGCGGAGG gave a binding signal of 54.6 enrichment score.
Under GGAGGUGGUGCG stands 41.1 enrichment score; under GGUGGAUGAGGG, 41.1 enrichment score.
Under GUGGGGAAGGGU stands 49.1 enrichment score; under GAGGUUGGCGGG, 43.8 enrichment score; under GCGGGCAGGUGG, 43.8 enrichment score.
Under AGUGGCGGAGGG stands 43.8 enrichment score.
GGGCUGGGAGUG yielded a binding signal of 41.1 enrichment score.
In turn, GGGGAUGGUAGG gave a binding signal of 43.8 enrichment score.
Under GGAGGUGGUGGA stands 46.4 enrichment score.
Under AGUGCGGGGGGG stands 49.1 enrichment score.
Next, GGGUGUUGGUUG: 43.8 enrichment score; GAGGAGGGUGGG: 57.4 enrichment score; GGUGGUUUGUGG: 43.8 enrichment score.
For GCGGGGGGGCUG, the binding signal was 43.8 enrichment score.
For GGAGGAGGCGGU, the binding signal was determined as 41.1 enrichment score.
Under GGGUGGGCGGAU stands 43.8 enrichment score.

Values taken from article doi:10.1101/2023.07.10.548322.
